HT1080NT lethal = kills 2HG-producing HT-1080-NT fibrosarcoma cells; HT-1080-NT fibrosarcoma viability, CellTiter-Glo ATP luminescence, 48 h; Potency, µM (top dose mostly 46.1 µM), without a hit: top-dose activity, negative = less viability, usual class: cytotoxic; 360,000 tested, 1.6% active; AID 686970;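 also: NT is the 2HG producing partner of a matched IDH1 knockdown line; potency is read from the fitted curve at half-maximal effect; 0% = DMSO-treated cells and -100% = media-only wells without cells; nearly all actives have a fitted effect of over 55% in size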
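750 cells/well, RPMI + 5% FBS; 2 h settle, compound pin-transfer, 48 h at 37 degrees C. CellTiter-Glo 10 min RT, luminescence. Normalized to DMSO and media-only wells.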
IL-1B inflam inh = inhibitors of inflammasome signaling (IL-1 beta secretion); THP-1 LPS/ATP IL-1B secretion, AlphaLISA, 16 h; hits give low values; activity change, % at 57.5 µM; 360,000 tested, 4.7% active; in the data active = activity change below about -50%; inconclusive = mostly about -30% to -49%
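THP-1 cells pretreated 1 hr with compounds (up to 57.5 uM final), then stimulated with LPS (250 ng/mL final) plus ATP (1.25 mM final); secreted IL-1B measured by AlphaLISA after 16 hr, decreased signal indicating inhibition.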
DT40 TDP1 CPT = growth inhibition of DT40 Tdp1-/-;hTDP1 cells with camptothecin (screen for TDP1 inhibitors). chicken DT40 Tdp1-/-;hTDP1 cells + 20 nM CPT, ATP luminescence, 48 h. Potency, µM (top dose mostly 46.2 µM), for the others: at the top dose activity change, negative = growth inhibition, actives largely listed as inhibitors. AID 686979. 420,000 tested, 12% active; also: potency is read from the fitted curve at half-maximal effect; nearly all actives have a fitted effect of over 55% in size
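Chicken DT40 Tdp1-/- cells stably complemented with human TDP1 were seeded at 400 cells/well in medium containing 20 nM camptothecin, exposed to pin-transferred compounds, and grown at 37 °C for at least 48 hr. Viability was read as ATP luminescence.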
HT1080 IDH1KD tx = HT-1080 IDH1 knockdown cell toxicity (counter line); HT-1080 IDH1 knockdown viability, ATP luminescence, 48 h; Potency, µM (titrated, usually from 46.1 µM), without a hit: at the highest dose activity, negative = toxicity, most hits filed as cytotoxic; 360,000 tested, 2% active;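 also: potency is read from the fitted curve at half-maximal effect; 0% = DMSO wells and -100% = cell-free medium wells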
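Viability of IDH1-knockdown HT-1080 fibrosarcoma cells was assessed by CellTiter-Glo after 48 h at 37 °C with titrated compound; concentration-effect curves were classified by fit quality and response size.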
ELG1 repair inh = inhibitors of ELG1-dependent DNA repair in HEK293T cells | HEK293T ELG1-luciferase reporter, luminescence, 16 h; DNA damage induced by 5-fluorouridine | Potency, µM (top dose mostly 46.1 µM), without a hit: at the top dose activity change, negative = inhibition, most hits filed as inhibitors | 330,000 tested, 2.3% active; also: potency is read from the fitted curve at half-maximal effect; nearly all actives have a fitted effect of over 55% in size
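Cells (2,000 per well) received 5-fluorouridine plus test compound or DMSO and were incubated 16 hr at 37 °C, 5% CO2. Luciferase activity was read by luminescence 30 min after ONE-Glo addition; signal suppression marked inhibition of damage-induced ELG1 function.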
DT40 TDP1 no CPT = qHTS for Inhibitors of human tyrosyl-DNA phosphodiesterase 1 (TDP1): qHTS in cells in absence of CPT | DT40 Tdp1-/- hTDP1 cells, no CPT, ATP luminescence, 48 h | Potency, µM (titrated, usually from 46.2 µM), inactives show at the top dose activity change, negative = growth inhibition, usual class: inhibitors | 420,000 tested, 15% active; also: potency is read from the fitted curve at half-maximal effect; nearly all actives have a fitted effect of over 55% in size
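Luminescent ATP content (CellTiter-Glo) served as the growth readout. Knockout chicken DT40 cells expressing human TDP1 were exposed to compounds without camptothecin for a minimum 48 hr at 37 °C.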
* marks the source's active call; other numbers are inactive results; ? = inconclusive; . = not tested or not shown; [ ] = dose if it differs, or a comment. This is a sample that favours compounds with a hit; in the whole collection about 19% have one here. Unless noted, calls follow the shape of the dose curve; as a rule, active = well fitted curve in the direction sought with a large enough effect; inconclusive = small, poorly fitted or top-dose-only effect, or another doubt; inactive = no such curve, though single readings can be large; an effect the other way counts as inactive or inconclusive. Unless noted, % is scaled to controls: 0 for no effect and ±100 for the full control effect.

SMILES	HT1080NT lethal	IL-1B inflam inh	DT40 TDP1 CPT	HT1080 IDH1KD tx	ELG1 repair inh	DT40 TDP1 no CPT
COc1ccc(CCNC(=O)CCn2c(=O)c3ccccc3n(CC(=O)Nc3cccc(C)c3)c2=O)cc1OC	.	.	1.3%	.	.	-4.5%
CCC(=O)NC(=S)NNC(=O)c1ccc(NC(=O)c2ccccc2)cc1	0.7%	-10.5	5.8µM*	-4.9%	-17.6%	7.31µM*
CCc1ccc2c(c1)C(c1ccc([N+](=O)[O-])cc1)=NNC(c1ccc(Br)cc1)=N2	19.8%	1.6	13µM*	15.0%	-1.0%	?
N/C(=N\c1nc2c(c(=O)[nH]1)CCCC2)Nc1ccccc1Sc1ccccc1	12.0%	28.8	11.2µM*	8.0%	?	20µM*
O=C(/C=C/c1ccco1)NC(=S)Nc1ccccc1N1CCCC1	-19.6%	35.0	?	-27.8%	-6.5%	20.6µM*
CC(=O)Nc1ccc(S(=O)(=O)NCc2cccnc2)cc1	21.5%	24.5	3.26µM*	28.1%	?	?
CC(C)Sc1ncc(Cl)c(C(=O)Nc2nc3ccc(S(C)(=O)=O)cc3s2)n1	.	.	1.0%	.	.	-5.4%
CC(C)NC(=O)C1(C)CCN1C(=O)Cc1ccc(-c2ccccc2)cc1 (stereo not drawn)	?	-1.5	16.4µM*	?	.	13µM*
COC(=O)c1ccc(Cn2c(C)c(C(=O)NCc3cccc([N+](=O)[O-])c3)sc2=O)o1	2.5%	-15.7	?	2.2%	.	?
CC1(C(=O)NCCc2c[nH]c3ccccc23)CCN1Cc1csc2ccccc12 (stereo not drawn)	13.3%	23.0	0.1%	-10.7%	.	-1.7%
CCOc1ccccc1OCCCC(=O)N1CCN(S(=O)(=O)c2ccccc2C#N)CC1	0.5%	-19.7	-15.9%	1.9%	.	?
Cc1ccsc1C(=O)N1CCCC1(C)C(=O)NCC(C)C (stereo not drawn)	0.6%	3.8	-9.4%	12.2%	.	-11.7%
O=C(O)c1ccc(/C=C/c2ccc3cccc(O)c3n2)cc1	-10.4%	11.5	-10.8%	-24.3%	?	18.4µM*
CCOc1ccc(-n2c(=S)sc3c(=O)[nH]c(SCC(=O)C(C)(C)C)nc32)cc1	-23.2%	36.4	25.9µM*	?	14.6µM*	18.4µM*
Oc1ccc(/C=N/Nc2cc(N3CCCC3)nc(N3CCCC3)n2)cc1O	-0.6%	37.2	18.4µM*	-4.8%	-10.3%	20.6µM*
COc1ccc(CC2S/C(=N/N=C/c3ccccc3O)NC2=O)cc1 (stereo not drawn)	-15.3%	49.9	3.26µM*	-15.9%	?	0.92µM*
CC(=O)N1c2ccccc2C2(C)C(C1(C)C)C2(Cl)Cl (stereo not drawn)	-4.4%	8.0	-12.1%	-7.9%	-18.0%	?
Cc1ccc(S(=O)(=O)Nc2cc(C)cn(Cc3ccc(F)cc3)c2=O)cc1	-26.4%	5.2	25.9µM*	?	?	?
Cc1ccccc1OCC(=O)Nc1ccc2nc(SCC(=O)N(C)c3ccccc3)sc2c1	.	.	18.4µM*	.	.	10.3µM*
CCOC(=O)C1=C(C)OC(=Cc2ccccc2)C1=O	7.7%	31.6	-105.8%	-0.1%	.	0.0092µM*
Cc1ccc(S(=O)(=O)CCC(=O)NC2CCCCC2)cc1	10.8%	13.1	18.4µM*	4.5%	15.5%	14.6µM*
O=S(=O)(c1ccccc1)c1ccc(N2CCCCCC2)cc1	-15.2%	5.9	?	-12.9%	17.6%	?
CCCc1c(C(=O)N/N=C/c2cccnc2)nnn1-c1nonc1N	24.2%	-12.7	5.5%	8.0%	-9.0%	9.6%
Cc1cccc(OCC(=O)Nc2cccc(OCc3cc(=O)n4cccc(C)c4n3)c2)c1	.	.	20.6µM*	.	.	14.6µM*
Cc1ccccc1C(=O)NCC(=O)OC1CCCCC1=O (stereo not drawn)	-3.2%	-3.3	-1.9%	-3.0%	?	1.1%

Source: PubChem
